Results filed as inconclusive are left out. Active and inactive are the calls of the source. The call rests on the fitted dose curve; in most records, active means well fitted inhibition curve with a large enough effect; inconclusive means small, poorly fitted or top-dose-only effect; inactive means flat fitted curve, though single readings scatter.
What was measured:
Test in all cases: qHTS profiling for inhibitors of Plasmodium falciparum proliferation (AID 504749); further: nearly all actives have a fitted effect of over 60% in size
Conditions in all cases: P. falciparum in erythrocytes, SYBR Green DNA, 72 h; series mostly up to 28.7 µM
CP250 = tested on: CP250
Summary of the method: (§1)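 SYBR Green fluorescence (ex 485 nm, em 535 nm) reports parasite DNA after 72 h compound exposure of infected red cells at 0.3% parasitemia, 2.5% hematocrit; signal normalized to 0.29 uM artemisinin and vehicle wells.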

CP252 = tested on: CP252
Summary of the method: as §1

CP256 = tested on: CP256
Summary of the method: as §1

CP260 = tested on: CP260
Summary of the method: as §1

CP262 = tested on: CP262
Summary of the method: as §1

CP265 = tested on: CP265
Summary of the method: as §1

CP266 = tested on: CP266
Summary of the method: as §1

CP268 = tested on: CP268
Summary of the method: as §1

CP269 = tested on: CP269
Summary of the method: as §1

CP286 = tested on: CP286
Summary of the method: as §1

Measured: Potency
Potency means the concentration at half of the fitted maximal effect.

OB(O)O
inactive: all assays above

CC1=CC(=C(c2ccc(N)cc2)c2ccc(N)cc2)C=CC1=N
active: CP250 1000 nM | CP252 3160 nM | CP256 2240 nM | CP260 2510 nM | CP262 4780 nM | CP265 3160 nM | CP266 7570 nM | CP268 6010 nM | CP269 4260 nM | CP286 1410 nM

COc1cc(C)c(/C=C/C(C)=C/C=C/C(C)=C/C(=O)O)c(C)c1C
inactive: all assays above

[O-][N+](=Nc1ccccc1)c1ccccc1
inactive: all assays above

O=C(O)Cc1cc(I)c(Oc2ccc(O)c(I)c2)c(I)c1
inactive: all assays above

CC(C)(C)CC(C)(C)c1cc(Cc2cc(C(C)(C)CC(C)(C)C)cc(-n3nc4ccccc4n3)c2O)c(O)c(-n2nc3ccccc3n2)c1
inactive: all assays above

CNC(=O)C[C@@H](N)C(=O)N[C@@H](C(=O)N[C@@H]1C(=O)N2[C@@H]1SC(C)(C)[C@@H]2C(=O)O)c1ccc(O)cc1
inactive: all assays above

CCCCC/C=C\C/C=C\C/C=C\CCCCC(=O)O
inactive: all assays above

O=P(O)(O)O
inactive: all assays above

CCN(CC)CCOc1ccccc1OC
inactive: all assays above

CC(CCc1ccc(O)cc1)NCC(O)c1ccc(O)cc1 (stereo not given)
inactive: all assays above

O=S(=O)(O)CC(S)CS (stereo not given)
inactive: all assays above

CCOc1ccc(S(=O)(=O)O)c2cccnc12
inactive: all assays above

[O]=[Bi][O]C(=O)[O][Bi]=[O]
inactive: all assays above

O=C(O)COc1ccc(CCNS(=O)(=O)c2ccccc2)s1
inactive: all assays above

S=C1SCN(Cc2ccccc2)CN1Cc1ccccc1
inactive: all assays above

CN=C1C=CC(=C(c2ccc(N(C)C)cc2)c2ccc(N(C)C)cc2)C=C1
active: CP250 562 nM | CP252 398 nM | CP256 355 nM | CP260 224 nM | CP262 757 nM | CP265 794 nM | CP266 1070 nM | CP268 1690 nM | CP269 849 nM | CP286 199 nM

CC(=O)N=c1sc(S(N)(=O)=O)nn1C
inactive: all assays above

c1ccc2ccccc2c1
inactive: all assays above

CC(C)c1ncc([N+](=O)[O-])n1C
inactive: all assays above

C=CC(=O)O
inactive: all assays above

CN(CCO)CC(O)Cn1cnc2c1c(=O)n(C)c(=O)n2C (stereo not given) (tested in a mixture with another compound)
inactive: all assays above

Reference: PubChem BioAssay (NCATS)
